Assay results published in the supplement of paper PMC11417369.
Over roughly 25,000 sequences, “ln(normalized median fluorescence intensity)” has its median near 9.3; the highest 2% begin near 10. Shown is part of a subset that was picked to be rich in the highest values.

The sequences below were run on PF3D7_0420300 AP2 domain 1 (GST-tagged) (assay: gcPBM binding intensity (ln(normalized median fluorescence intensity)); higher = stronger DNA binding).
Procedure, shortened: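 Binding intensity values are the highest Masliner-normalised natural-log median intensity among replicate spots of either probe orientation. The binding step lasted 1 h in 1× PBS with 1% milk, 0.2 mg/ml BSA, 0.5% salmon testes DNA and 0.03% Triton X-100, using GST-tagged P. falciparum DNA-binding domains expressed in E. coli on an Agilent 4 × 180k array of primer-extended double-stranded 36-bp intergenic genomic probes plus negative controls. Alexa488 anti-GST antibody and a 488 nm scan detected bound protein.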

| Sequence | gcPBM binding intensity (ln) |
| --- | --- |
| TATATTTAGTAAAAAGGTACCATTCTTATTTATATT [CACACA_negctrl_site1165] | 9.13 |
| AAAAAAAACATCCTCACACATATATATATATATATA [CACACA_site5166] | 9.18 |
| TATAAGAATAAAAAGGGTACATAAAATAATAATATA [XGTACX_site2355] | 9.55 |
| TTAAACTTGAAACACACACACACACCGATATAAAAA [CACACA_site4578] | 10.2 |
| AGAAAGATGCAAGAAACATGCAAAAAAAAAATTTCT [TGCATGCA_site725] | 9.15 |
| AAAAAAAAAAAAAAGGTGCAAATAAATTAACCTTAT | 9.16 |
| GGCAAATTTATTATACCCACATACATACATACATAC [XGTACX_negctrl_site186] | 9.24 |
| AAAAAAAAAACAAATGCATGTAATATAAGAATTACA [TGCATGCA_site908] | 9.27 |
| GTAATACACAGACACACACACATACACATATTTATA [CACACA_site7313] | 10 |
| CATACACCCGGACACACACACACACCCATATATAAT [CACACA_site4494] | 10.3 |
| AAAATAAAAAGAAAAAGAAAAAAGGGGGGGTAGGGG [CACACA_negctrl_site1048] | 10.2 |
| GTGTTTTTATGTGAATGTACATATTTACTATCACAC [XGTACX_site2388] | 9.56 |
| TATTCATGCATATACACACACATATATATATATTTT [CACACA_site3955] | 9.85 |
| CACTAAAATAAACACACACACACACCGATATATATA [CACACA_site9379] | 10.3 |
| CGTGAATATATGATATGTACTTATAAAAATTTGTGC [XGTACX_site5480] | 9.26 |
| ATAATCCTGAAACACACACACACACCCATAAATAAA [CACACA_site481] | 10.1 |
| AAGACACAAAAACACACACACATACATACATACATA [CACACA_site454] | 9.91 |
| TATATATATATACCTTGTACTTACATTCGCATATAA [XGTACX_site2466] | 9.32 |
| GAAAAAAAAAAAAAAAAAAAAAGGAAAAAAGTGAAA [CACACA_negctrl_site996] | 9.21 |
| AAAAAAAAAAAACACACACACACAAATATATAAAAA [CACACA_site1171] | 10.1 |
| TAAATATATATTATATGTACTTATATATATATATAT [XGTACX_site4448] | 9.13 |
| AATAAATAAATAAATATATATATATATATATATATA [CACACA_negctrl_site708] | 8.86 |

| Sequence | gcPBM binding intensity (ln) |
| --- | --- |
| AAAAAAAATAAAAATAGTACTCAAAAAATTATGAAT [XGTACX_site3073] | 9.19 |
| TATAATAATCCACAAGCACACACACCCACATATATA [CACACA_site8343] | 9.93 |
| TAGTATAATATGAACACACACACACGCACAAAAAAA [CACACA_site7035] | 10.1 |
| AATATTATTTAGGAGCGTACGTTTTATTTACATATT [XGTACX_site5188] | 9.4 |
| ATATATATAAAACACACACACACATGGTTTAAAACT [CACACA_site4219] | 10.2 |
| AAAAAAAACGGACACACACACATTCAATATAAAACA [CACACA_site4189] | 10.2 |
| AAAAAAAAAAAAGAAACACACACATATATATATATA [CACACA_site8525] | 9.69 |
| TTACATTATATACATACACACCCACCCACAAAAAAA [CACACA_site8187] | 10.1 |
| AGCACAGACGGACACACACACACACCCACAGACACA [CACACA_site4358] | 10.2 |
| AAGTAAAAAAATAGCACACACACAAAAACACCCACA [CACACA_site1291] | 10 |
| AACAAAAAAACAAACACACACACACGCATATTTATA [CACACA_site7680] | 10.2 |
| CTATATCATTTTCTAGCACACACATTGTTATTACCT [CACACA_site8204] | 9.84 |
| TTCTTCAAGGAAAACACATGCGCATTTTCACCAATT [TGCATGCA_site11] | 9.15 |
| ATATAAATAAACAGGTGTACTATAATGTTCATAGTA [XGTACX_site1553] | 9.47 |
| TACACAAAAATAAACACACACACATATAAATAAATA [CACACA_site6599] | 10.2 |
| AAAAAAAAAAAAAGTACACACATACCTATAAATATA [CACACA_site6937] | 9.8 |
| GATAGAAAAAAATAATGTACACACACATATATGTTT [XGTACX_site392] | 9.72 |
| CAACAAAATAAACACACACACACAAACACAAAAAAA [CACACA_site5806] | 10.3 |
| TATATAAATATACAAACACACATACAAACATATATA [CACACA_site4754] | 9.9 |
| GCGGCGGTATCATGCACACGTATATATTGTAACAGT [CACACA_site4958] | 9.27 |
| AAAAAAAAAAAATATATATATATATATATATATATA [CACACA_negctrl_site1606] | 9.3 |
| CACAAACAAAGACACACACACACACGCACAAAAATG [CACACA_site7193] | 10.1 |

| Sequence | gcPBM binding intensity (ln) |
| --- | --- |
| CATTCAAACAAAAAAAGTACTCATCACATAATATAT [XGTACX_site1251] | 9.44 |
| ATCGTTATATAATGTTGTACTTGTTATATATATATA [XGTACX_site7582] | 9.7 |
| TACATACACAAATACACACACAAATACATACACAAA [CACACA_site704] | 10.1 |
| ATTCTACACCCACATACACACATATATATATATATA [CACACA_site3426] | 9.84 |
| AATATATACATATATACACACACATATATATATATA [CACACA_site8907] | 9.75 |
| GGAAACAAAAAATATATACACACTAATCATAAAAAA [CACACA_site7890] | 9.52 |
| TTATACTTTGGGTGGTGTACTATATTATGCTTATAA [XGTACX_site1106] | 9.51 |
| TGAACACGCACAAATACACACAAAAAAAATAAATAA [CACACA_site6257] | 9.63 |
| AGAGTATATAAAGTAACACACAATAAAATAAAATAA [CACACA_site2328] | 9.82 |
| CACATACATATATACACACACAAAATAATAAAATAA [CACACA_site2308] | 10 |
| CACACCCACAGACACACACACACATATATATATATA [CACACA_site363] | 10.2 |
| TAATATATGTTATATACACACATATAAATATAAATA [CACACA_site6339] | 9.2 |
| TATATTGCCCTTCACACACACACATATATATATATA [CACACA_site2492] | 10.3 |
| TTCTTAAATGTAAATGTATATGTATTAAAAAGAGAA [TGCATGCA_negctrl_site597] | 9.1 |
| TATATATATAAACACACACACACACCCAAGCGTAGC [CACACA_site4210] | 10.1 |
| TATTAAACGAAACACACACACACACCCATATATAAA [CACACA_site759] | 10.2 |
| AAAAAAAAAAAACACACACACACATACACATACATA [CACACA_site2858] | 10.2 |
| TTTAATCATATGTTATATAATAAGCCCCCCCCCCAA [CACACA_negctrl_site486] | 10.4 |
| CTAGCAAATACATACACACACACACCCATACATATA [CACACA_site3496] | 10.3 |
| TGTAGTCTGGAGAAAAGTACATAGTATCTGGTAACA [XGTACX_site4940] | 9.2 |
| AGATAAAAAAAGTACACACACACATATATATATATA [CACACA_site3072] | 9.82 |
| ACATATAAAATATATACACACATATAAATACATTAA [CACACA_site3867] | 9.75 |

| Sequence | gcPBM binding intensity (ln) |
| --- | --- |
| AAAAAAATATATTCCTAATTTATGATTAAAAGGAAT [CACACA_negctrl_site751] | 8.98 |
| TATAAAAGGAAACACACACACATATATATATATATA [CACACA_site939] | 9.74 |
| AAAAAAAAAAAACATACACACAAATAAATACATACA [CACACA_site6073] | 9.9 |
| TATACACCCTAAAATACACACACACCCACCCATATA [CACACA_site9380] | 10.3 |
| AAATAATTCATATGTTGTACAGTAATTAAATTTTCT [XGTACX_site6343] | 9.08 |
| TAAAAAAAAATATATAAACACACATATTTATATACA [CACACA_site8469] | 9.36 |
| TTTTGTCTTATATGTTGTACAACGTAAACAAAAAAA [XGTACX_site4412] | 8.84 |
| TGATATTTTATTATTAAAATATATACATATATATAT [CACACA_negctrl_site1456] | 9.26 |
| AAAAAAAAAAAAAACACACACATATATATATATATA [CACACA_site1891] | 9.55 |
| TATTCCCCCAAACACACACACACACCCACATACCAC [CACACA_site2304] | 10.3 |
| CCATAAAACTATAATACACACATATAGATTAACATA [CACACA_site7849] | 9.7 |
| ATAAAAAATATCACATAAAATAAAAAAAGAAAGGAT [XGTACX_negctrl_site294] | 9.62 |
| TTGGTTATACAACACATGCACACGTAAATAAATATT [CACACA_site3841] | 9.38 |
| AAAAAAAAAAATTACACACATACATATAATAATAAT [CACACA_site2193] | 9.85 |
| TTTGATAAATGATACACACACAATATTTATAAAATA [CACACA_site7040] | 9.72 |
| TAAAAAAAAACAGAAACACACATTATTCATATATAT [CACACA_site2049] | 9.77 |
| TTATATTAAACAAACACACACATATATATATATATA [CACACA_site2382] | 9.53 |
| GTTTATATATTATAAAGTACATATGAATTTAATAAT [XGTACX_site3601] | 9.01 |
| TAAATACAAAAATGCACACGAAAAGTAATATATATA [CACACA_site6151] | 9.64 |
| TATATATATATAAACGCATGTAATTTATACACACAT [TGCATGCA_site946] | 9.41 |
| AAATTTGGCAAACACACACACACACCCACACCCACA [CACACA_site8095] | 10.2 |
| ATATATATATATGTATGTACATATTTTTTTTAACAC [XGTACX_site8475] | 9.24 |
